High-throughput results (PubChem)
Only a selection was taken, and hits are over-represented in it overall.
Pf Dd2 inh: inhibitors of Plasmodium falciparum Dd2 growth; P. falciparum Dd2 growth, SYBR Green, 72 h; Potency, µM (top dose mostly 28.9 µM), without a hit: at the highest dose activity, negative = inhibition, actives largely listed as inhibitors; hit rate 4.3% among 120,000; active means well fitted inhibition curve with a large enough effect;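 further: plate controls were DMSO vehicle for no effect and reference drug for full effect; nearly all actives have a fitted effect of over 65% in size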
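Readout: SYBR Green fluorescence, 485 nm excitation, 535 nm emission, after ~16 h lysis at 37C. Before that, Dd2-infected red cells (2.5% hematocrit) grew 72 h with compound, 29 uM top final concentration.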
Starred values were filed as active, the others as inactive; i = inactive; [ ] = remark or other dose. Potency means the concentration at half of the fitted maximal effect.

SMILES	Pf Dd2 inh
O=C(Nc1ccc(Cl)cc1)c1ccc(-n2cnnc2)cc1	-6%
CCOc1ccc(NC(=O)Cn2cc(C(=O)c3ccc(CC)cc3)c(=O)c3cc(OC)c(OC)cc32)cc1	-7%
COc1ccc(C(=O)NCCSc2c(C)[nH]c3ccccc23)cc1	-3%
O=C(Nc1cccc(Cl)c1Cl)N1CCC2(CC1)SCC(=O)N2Cc1ccco1	i
Cc1nc(N2CCOCC2)c2c(C(=O)N3CCN(c4ccccc4)CC3)c(C)oc2n1	32%
C=CCn1cc2c3c(cccc31)[C@H](CC(C)C)N[C@H](C(=O)NCCN1CCOCC1)C2	i
CN(C)C(=O)c1cccnc1CCC1COc2ccccc2O1 (stereo not drawn)	-1%
COc1ccc(Nc2oc(-c3ccc(COc4ccccc4)o3)nc2C#N)cc1	-5%
CN1CCC(OC2CCN(C(=O)CC3CCCC3)CC2)CC1	38%
CNC(=O)C(C)(C)N1CCC[C@H]1C(=O)N1CCCC1	32%[44.1 µM]
Cc1ccsc1C(=O)N1CCC(c2nc(C3CCOCC3)no2)C1 (stereo not drawn)	16%
COc1ccc(Cn2c(C(=O)O)c(CNCc3ccco3)c3ccc(C)cc32)cc1	i
Cc1noc(C)c1C(=O)NC1CCCc2c1[nH]c1ccccc21 (stereo not drawn)	-9%
CCCN1CCc2[nH]cnc2C12CCN(C(=O)[C@H]1Cc3ccccc3CN1)CC2	3%
Cc1ccc2oc(N3CCCC4(CCC(=O)N(Cc5cccnc5)C4)C3)nc2c1 (stereo not drawn)	-8%
Cc1ccccc1Cn1c2ccccc2c2cnn(CC(=O)NCCc3ccc(Cl)cc3)c(=O)c21	18%
COCCNC(=O)[C@@H]1C[C@H](Oc2ccccc2)CN1C(=O)c1cccn1C	-2%
COc1ccc(-c2cc3c(ccn3C)c(C(=O)NCCc3cnc[nH]3)n2)cn1	i
COC(=O)c1ccc(CN2C(=O)[C@@H]3C[C@@H](O)CN3C3(CN(Cc4cccc(OC(F)(F)F)c4)C3)C2=O)cc1	-14%
NC(=O)C1CCN([C@H]2[C@@H]3OC[C@@H](O3)[C@@H](NCc3ccc(OC(F)(F)F)cc3)[C@@H]2O)CC1	-5%
CCCCN(CCCC)CCCNC(=O)Cn1cc2c(n1)-c1c(oc(C(=O)N3CCCC3)c1C)CC2	11µM*
COc1ccc(-c2ccc(COc3ccc4c(cnn4CCC(=O)O)c3)cc2)c(Cl)c1	i
COc1ccccc1N1CCN(C(=O)CSc2nc(C)cc(=O)[nH]2)CC1	54%
CCCN(CCC)C(=O)C1CCCN(S(=O)(=O)c2cc(Br)cc3c2N(C(=O)CC)CC3)C1 (stereo not drawn)	-21%
N#Cc1ccccc1CN1CCCC(C(=O)NCc2ccccc2)CCNC(=O)CC1 (stereo not drawn)	i
SMILES	Pf Dd2 inh
O=C(NCc1ccc(F)cc1)C1CCN(c2cn[nH]c(=O)c2)C1 (stereo not drawn)	-3%
COc1cccc(CN2CCc3nc(C(=O)Nc4cccnc4)oc3CC2)c1	-3%[44.1 µM]
CC(C)N1C(=O)C2(CCCC2)C1C(=O)NC1CCCC1 (stereo not drawn)	19%
Cc1ncoc1C(=O)N1CC[C@H](CO)[C@H](NC(=O)c2ccccc2)C1	16%
CN(C)c1ccc(CN2CCCC3(C2)C(=NC2CCCCC2)NC(=O)N3c2cc(F)cc(F)c2)cc1 (stereo not drawn)	5.6µM*
CCN(C(=O)Cn1c(SCC(=O)Nc2ccc(OC)cc2)nc2ccccc21)c1cccc(C)c1	10µM*
Cn1nnnc1SCCCNCc1cc(Cl)ccc1OCc1ccccc1	7.9µM*
CCOC(=O)c1ccc(N2C(=O)c3n[nH]c(C)c3C2c2ccc(C(C)(C)C)cc2)cc1 (stereo not drawn)	23%
Clc1ccc(-c2cnc([C@@H]3COCCN3Cc3ccccc3)[nH]2)cc1	10µM*
CNC(=O)N1CCC(C2CCN(Cc3ccncc3)C2)CC1 (stereo not drawn)	5%
COc1ccccc1N1CCN(C(=O)[C@H]2O[C@H](CCN3CCN(c4ccccc4)CC3)CC[C@@H]2O)CC1	i
CCc1noc([C@@H]2CC(F)(F)CN2C(=O)CCc2c(C)noc2C)n1	22%
O=S(=O)(Cc1ccccc1)NC[C@H]1Cn2c(-c3ccc(F)cc3)cnc2CO1	i
COc1ccc2nc([C@H]3CCN(Cc4ccncc4)C3)[nH]c2c1	i
COc1ccccc1OCCCn1c(C2CC(=O)N(c3ccccc3Cl)C2)nc2ccccc21 (stereo not drawn)	-26%
COc1cccc(CNC[C@H]2O[C@H](Cc3cc(-c4ccccc4)on3)CC[C@@H]2O)c1	2.5µM*
O=c1[nH]c(C2CCCN(CC3CC3)C2)nn1-c1ccccc1 (stereo not drawn)	i
CC(c1cccs1)N(C)CC1CCCCC1 (stereo not drawn)	11%[44.1 µM]
COc1ccc(-c2cc3ccc(O)c(CN4CCCC4)c3oc2=O)cc1	5.6µM*
COCCN1CCCN(C(=O)C2CCC2)c2ccccc21	i
Cc1cc(C(=O)N2CC[C@H](NS(=O)(=O)c3cccs3)C[C@H]2C(=O)N[C@H](CC(C)C)C(N)=O)n(C)n1	-11%
CCc1ccc(N2CC(c3noc(-c4ccc5ncccc5c4)n3)CC2=O)cc1 (stereo not drawn)	-16%
CCC(=O)N1CCC(Cc2nc(-c3ccccc3)n[nH]2)CC1	-27%
O=C(CSc1ccncc1)N1CCN2C(=O)N(Cc3ccccc3)C(=O)[C@H]2C1	i
Cc1cc(Nc2ccccc2Cl)n2nc(-c3ccco3)nc2n1	-28%
SMILES	Pf Dd2 inh
CCN(CC)CCNC(=O)c1cn(CCOC)c(=O)c2c1c1ccccc1n2C	10µM*
CCc1cccc(NC(c2ccccc2)c2nnc(-c3ccccc3F)o2)c1 (stereo not drawn)	11µM*
O=C(N[C@H]1C[C@@H]2C(=O)N[C@H]3CCN(C(=O)c4cccs4)[C@@H]3C(=O)N2C1)C1CCCC1	i
COC[C@@H]1CN(C(=O)CCc2ccccc2OC)C[C@H]1c1nc(C)no1	25%
O=C(Cn1ccn2nc(-c3ccccc3)c(CO)c2c1=O)Nc1cc(Cl)cc(Cl)c1	i
Cc1ccc(CNC(=O)c2cc3cn(C(C)C)cc3s2)cc1	-11%
c1ccc(-c2cnc3n2C[C@H](CNCc2nccs2)OC3)cc1	i
CN(C)C(=O)c1ccc(-c2ccc3ncn(-c4ccc(F)cc4F)c(=O)c3n2)cc1	i
CCCNC(=O)C(NC(=O)c1cccc(OC)c1)C1CCN(C(=O)c2cccc(F)c2)CC1 (stereo not drawn)	i
Fc1ccc(C2Cn3nnc(-c4nc(-c5cccc(Cl)c5)no4)c3CO2)cc1 (stereo not drawn)	8%
COc1ccc(F)cc1CN1CCc2[nH]cnc2C1c1cccc(C#N)c1 (stereo not drawn)	5.6µM*
COc1ccc(C2C(C(N)=O)=C(C)Nc3nc(-c4ccccc4Cl)nn32)cc1 (stereo not drawn)	-22%
Cc1cccc(C(=O)N2C[C@@H](CO)[C@H](N(C)C)C2)n1	29%
COC(=O)c1c(NC(=O)COc2cccc(C(F)(F)F)c2)sc2c1CCCC2	77%
COc1ccc(CC(=O)N2CCc3cc(OC)c(OC)cc3C2COc2ccc(F)cc2)cc1OC (stereo not drawn)	11µM*
CCOc1cc(C(=O)Nc2ccc3nc(Nc4cccc(Cl)c4)cc(C)c3c2)cc(OCC)c1OCC	2µM*
CC(=O)c1ccc(NC(=O)O[C@@H]2CO[C@H]3[C@@H]2OC[C@@H]3n2nnnc2SCc2ccco2)cc1	6.3µM*
COc1ncccc1-c1nc(-c2c(C)noc2C)cc2c1cc(C)n2C	i
O=C(Nc1ccc2ncnc(N3CCCCC3)c2c1)c1ccsc1	i
CC(C)NC(=O)N1CNC(=O)C12CCN(C(=O)[C@@H](N)c1ccccc1)CC2	2%
